# Screening results from PubChem BioAssay.
# NS1 inh = qHTS Assay for Inhibitors of Influenza NS1 Protein Function; Potency, µM (series often up to 46.1 µM), without a hit: at the top dose activity, positive = more growth; 270,000 compounds, 0.4% hits; calls by dose curve; note: potency is the fitted concentration of half-maximal effect; actives are rising curves; nearly all actives have a fitted effect of over 50% in size
#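 Compounds were scored for reversing the slow growth caused by influenza A NS1 in S. cerevisiae, measured by optical density at 600 nm. Assay medium contained 2% galactose at pH 6.0; NS1-free yeast of the same strain were the positive control.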
# Sm TGR inh = qHTS Assay for the Inhibitors of Schistosoma Mansoni Peroxiredoxins. purified TGR, DTNB reduction, TNB absorbance 405 nm. Potency, µM (titrated, usually from 114 µM), for the others: at the top dose activity change, negative = inhibition, usual class: inhibitors. 360,000 compounds, 3% hits. AID 485364, 2010; note: potency is the fitted concentration of half-maximal effect; % is set by controls: 0 for no effect and ±100 for the full control effect; nearly all actives have a fitted effect of over 60% in size
#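 TGR 20 nM + NADPH 100 uM (dispensed conc.), cpd preinc 15 min RT; start with NADPH (500 uM addition) then DTNB (15 mM addition). Kinetic TNB absorbance, 405 nm filter. Four-parameter Hill fit across titration.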
# Shiga inhibitor = A qHTS for Small Molecule Inhibitors of Shiga Toxin; AID 2315, 2010; 290,000 compounds, 9.2% hits; Vero cells, Shiga toxin protein synthesis inhibition reporter; inhibition, % at 38.7 µM; in the data active = inhibition mostly above about 28%, no sharp cut-off; inactive = mostly below about 43%; note: 0% is about no effect
# Pf growth 96h = Primary qHTS for delayed death inhibitors of the malarial parasite plastid, 96 hour incubation. P. falciparum luciferase reporter growth, 96 h. Potency, µM (series often up to 28.7 µM), inactives show at the top dose activity change, negative = inhibition, actives largely listed as inhibitors. 320,000 compounds, 6.9% hits. AID 504834, 2011; note: potency is the fitted concentration of half-maximal effect; % is set by controls: 0 for no effect and ±100 for the full control effect
#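 96 h incubation, 37 C, 5% CO2, of luciferase-reporter P. falciparum-infected RBCs (2% hematocrit, 0.05% parasitemia final) with test compounds; endpoint luminescence.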
# Pf growth 48h = Primary qHTS for delayed death inhibitors of the malarial parasite plastid, 48 hour incubation. P. falciparum luciferase growth in erythrocytes, 48 h. Potency, µM (highest dose often 28.7 µM), for the others: at the top dose activity change, negative = inhibition, hits mostly inhibitors. 310,000 compounds, 5.9% hits; note: potency is the fitted concentration of half-maximal effect; % is set by controls: 0 for no effect and ±100 for the full control effect
#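 Firefly luciferase activity from engineered P. falciparum reports growth; inhibitors lower the luminescent signal. Cultures contained 2% hematocrit erythrocytes at 0.1% final parasitemia.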
# Cycloheximide cs = Cycloheximide Counterscreen for Small Molecule Inhibitors of Shiga Toxin. max response, %. cell reporter, cycloheximide protein synthesis inhibition counterscreen. 300,000 compounds, 12% hits. AID 2314, 2010; in the data active = max response mostly above about 13%, no sharp cut-off; inactive = mostly below about 14%; note: read at 38.3 µM for the half of the compounds with a filed dose; 0% is about no effect
# * = called active by the depositor; ? = inconclusive; · = no result given; ! = a repeat was not active. A selection: hits, their analogues and other compounds. The true share with any hit is near 21%. Unless noted, calls come from the whole dose curve; as a rule, active = well fitted curve in the direction sought with a large enough effect; inconclusive = small, poorly fitted or top-dose-only effect, or another doubt; inactive = no such curve, though single readings can be large; an effect the other way counts as inactive or inconclusive.
SMILES,NS1 inh,Sm TGR inh,Shiga inhibitor,Pf growth 96h,Pf growth 48h,Cycloheximide cs
Cc1noc(C)c1-c1nnc(-c2ccc(C(F)(F)F)cc2)o1,2.8%,-1.5%,3.5,76.3%,83.7%,4.6
Cc1nc2ccc(C(=O)OCc3nnc(-c4ccccc4)o3)cc2nc1C,-42.7%,-17.0%,-8.8,13.1µM*,15.3%,10.3*
COc1cc(C(=O)Nc2sc3c(c2C#N)CCCC3)c(Br)c(OC)c1OC,·,-0.8%,·,·,·,·
C(=C\c1nccc2c1[nH]c1ccccc12)/c1ccccc1,-43.4%,11.0%,85.0*,2.62µM*,1.85µM*,32.9*
Cc1ccc(/C=N/NS(=O)(=O)c2ccccc2)o1,0.4%,-12.8%,3.6,0.0%,8.2%,-4.3
COc1ccc(NC(=O)CSc2ncccc2C(=O)OC(C)C)cc1OC,-7.7%,8.9%,6.5,-15.2%,·,4.9
Fc1ccccc1C1c2cccn2CCN1C(=S)Nc1cccc(Br)c1 (stereo unspecified),·,-7.9%,17.3,-27.2%,9.28µM*,0.9
COc1cccc(C(=O)Nc2ccc(NC(C)=O)cn2)c1,-2.1%,-4.5%,64.9*,·,305.6%,30.5*
O=C(c1cccc(F)c1)N1CCN(C(=O)c2cc3ncc(Br)cn3n2)CC1,-0.7%,2.7%,-9.0,-15.6%,·,-2.1
Cn1cccc1C(=O)NCC(c1ccco1)N1CCCCC1 (stereo unspecified),·,-9.7%,·,?,?,·
Cc1ccc2cc(C)c3nnc(SCC(=O)N4CCCc5ccccc54)n3c2c1C,10.5%,-3.6%,-5.7,5.22µM*,9.28µM*,1.7
O=C(CSc1ccccn1)Nc1cccc([N+](=O)[O-])c1,·,5.4%,34.2*,1.5%,-3.0%,32.3*
CCCCNc1c(-c2ccc(SC(C)CC)c(OC)c2)nc2ccc(C)cn12 (stereo unspecified),·,-25.7%,·,?,3.29µM*,·
Cc1cc(C)c(NC(=O)CSc2ccc(-c3sc(-c4ccccc4)nc3C)nn2)c(C)c1,·,13.9%,·,·,·,·
CC1=C(C#N)C(=O)NC(=O)/C1=C\c1ccc(-c2ccc(C)cc2[N+](=O)[O-])o1,·,8.91µM*,53.4,-3.3%,0.0%,10.8
O=c1c2c3c(sc2nc(NCCOCCO)n1Cc1ccco1)CCCCC3,10.2%,-2.7%,3.1,?,?,-1.3
Cn1c(SCc2ccccc2)nnc1-c1c[nH]c2ccccc12,-15.0%,-0.2%,48.2*,-14.9%,-17.4%,20.6*
c1ccc(C(c2nnnn2C2CCCC2)N2CCCCCC2)nc1 (stereo unspecified),0.2%,0.0%,-3.5,-3.0%,·,-1.5
CC(CNC(=O)c1ccc(CSc2nc3ccncc3n2Cc2cccc(F)c2)cc1)c1ccccc1 (stereo unspecified),·,14.5%,·,·,·,·
O=C(CNC(=O)c1cccc(F)c1)N/N=C/c1cc(Br)ccc1OC(=O)/C=C/c1ccco1,6.7%,?,14.2,13.1µM*,13.1µM*,-1.9
CC(C)OC(=O)CSc1nnnn1-c1ccc2c(c1)OCCO2,-1.6%,-4.3%,64.1*,?,80.2%,35.4*
COc1ccc(CCNC(=O)C2CCCN(S(=O)(=O)c3ccc(F)cc3)C2)cc1 (stereo unspecified),18.5%,89.1µM*,-15.0,?,?,4.8
Cc1ccc(S(=O)(=O)/N=C2/C=C(C3C(=O)CC(C)(C)CC3=O)C(=O)c3ccccc32)cc1,-11.5%,14.1µM*,140.4*,·,?,40.9*
O=C(c1[nH]nc2c1CCc1ccccc1-2)N1CCN(Cc2ccc3c(c2)OCO3)CC1,1.9%,12.1%,-7.0,?,8.28µM*,15.0
Fc1ccc(NCc2cn3ccccc3n2)cc1,-4.6%,-7.6%,76.5*,53.1%,19.8%,53.0*
SMILES,NS1 inh,Sm TGR inh,Shiga inhibitor,Pf growth 96h,Pf growth 48h,Cycloheximide cs
CCCCn1c(N)c(N(CC(C)C)C(=O)C2CCN(S(=O)(=O)c3ccc(Cl)cc3)CC2)c(=O)[nH]c1=O,·,-0.7%,·,9.28µM*,9.28µM*,·
Cc1cc(C)cc(Nc2ccc([N+](=O)[O-])nc2[N+](=O)[O-])c1,4.7%,?,-14.2,?,?,-3.1
Cc1ccc(NC(=S)N(CCCN2CCOCC2)Cc2cccs2)c(C)c1,-5.2%,-22.5%,-0.8,9.28µM*,?,-3.1
COc1cc2c(cc1OC)C(C)N(C(=O)C(NC(=O)c1ccccc1)C(C)C)CC2 (stereo unspecified),0.2%,0.9%,-5.6,?,?,-2.5
COc1ccccc1N(O)C1CC(=O)N(c2ccc(Br)cc2)C1=O (stereo unspecified),-16.7%,2.82µM*,41.9*,16.1%,4.1%,27.0*
CCS(=O)(=O)Nc1ccc(C2=NN(C(=O)c3ccco3)C(c3cccc(F)c3)C2)cc1 (stereo unspecified),·,-9.2%,15.2,?,?,-1.0
CC(Sc1ccsc1[N+](=O)[O-])C(=O)NCc1ccco1 (stereo unspecified),·,22.4µM*,10.7,-14.4%,-8.9%,-3.7
Cc1ccc(NC(=O)C2CC(=O)NC(Nc3cccc(C)c3)=N2)cc1 (stereo unspecified),2.5%,1.4%,-21.2,2.08µM*,15.7%,-2.3
CCc1ccc2oc(-c3ccc(C)c(NC(=O)c4cc([N+](=O)[O-])ccc4N4CCOCC4)c3)nc2c1,·,1.5%,·,·,·,·
COc1ccc(C2C=C(c3ccc(Cl)c(Cl)c3)Nc3ncnn32)cc1 (stereo unspecified),·,19.0%,·,·,·,·
COc1ccc(-c2cn3nc(N4CCCC(C(=O)Nc5ccc(C)c(C)c5)C4)sc3n2)cc1 (stereo unspecified),·,-0.4%,·,·,·,·
O=C(CCC(=O)c1ccc(F)cc1)Nc1cccc(C(F)(F)F)c1,3.6%,-10.0%,-11.3,44.1%,3.8%,-1.3
COc1ccc(S(=O)(=O)c2cnc3ccc(OC)cc3c2N2CCC3(CC2)OCCO3)cc1,8.1%,-7.3%,-10.6,8.28µM*,?,0.7
CCn1c(=O)cc(OCC(=O)N2CCc3ccccc32)c2ccccc21,-8.0%,0.7%,-8.5,?,37.0%,-4.4
O=c1oc2c(O)c(O)cc3c(=O)oc4c(O)c(O)cc1c4c23,-2.2%,-28.1%,-6.1,3.7µM*,5.22µM*,-2.4
COc1cccc(NC(=O)CN2C(=O)C3(SCC(=O)N3c3cc(C)cc(C)c3)c3ccccc32)c1 (stereo unspecified),·,-5.9%,·,·,·,·
CSc1ccc(C(=O)C2CCCN(C)C2)cc1 (stereo unspecified),2.8%,-0.2%,-8.8,?,0.0%,-3.0
CSc1ccc(CNC(=O)Cc2ccc(NC(=O)C3=C(C)OCCS3)cc2)cc1,6.2%,1.7%,54.7*,?,125.3%,24.4*
